Test results taken from PubChem BioAssay (NCI).
This is part of a sample that, as a whole, favours compounds with a hit. Of some 79,000 tested, about 15% had one in any assay. Activity calls are given as the source filed them. Rule as the data show it: active = growth inhibition above about 70%; inactive = the rest.

Assays:
[1] = NCI Yeast Anticancer Drug Screen. Data for the rad50 strain (AID 155);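 also: 0% = growth of vehicle-only cultures of the same strain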; conditions: S. cerevisiae rad50 strain growth inhibition; at 50.0 µM; stronger effect = higher value
How it was run: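 DNA repair mutant yeast, compound exposure, growth read-out; inhibition is taken relative to vehicle.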

[2] = NCI Yeast Anticancer Drug Screen. Data for the mec2-1 strain (AID 157); conditions: S. cerevisiae mec2-1 strain, at 50.0 µM, stronger effect = higher value
How it was run: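 Using mec2-1 yeast: add compound, measure growth, express inhibition versus vehicle-treated cultures.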

[3] = NCI Yeast Anticancer Drug Screen. Data for the sgs1 mgt1 strain (AID 161);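 also: 0% = growth of cultures given vehicle only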; conditions: S. cerevisiae sgs1 mgt1 strain, at 50.0 µM, stronger effect = higher value
How it was run: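 Compounds are added to genetically altered yeast, and growth is compared with cultures given vehicle alone to give percent inhibition.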

[4] = NCI Yeast Anticancer Drug Screen. Data for the cln2 rad14 strain (AID 165);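 also: 0% = growth equal to vehicle treated cultures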; conditions: S. cerevisiae cln2 rad14 strain, at 50.0 µM, stronger effect = higher value
How it was run: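 Yeast strain cln2 rad14, bearing defects in cell cycle control and DNA repair, serves as the test system; values reflect growth inhibition compared with vehicle.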

[5] = NCI Yeast Anticancer Drug Screen. Data for the bub3 strain (AID 167); conditions: S. cerevisiae bub3 mutant strain, at 50.0 µM, stronger effect = higher value
How it was run: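 In this screen, a yeast mutant lacking normal mitotic checkpoint function is challenged with compound. Relative growth versus vehicle gives the inhibition value.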

[6] = NCI Yeast Anticancer Drug Screen. Data for the mlh1 rad18 strain (AID 175); conditions: S. cerevisiae mlh1 rad18 strain growth inhibition; at 50.0 µM; stronger effect = higher value
How it was run: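 Steps: expose repair-defective yeast to compound; measure growth; express inhibition against vehicle-treated controls.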

Measured: growth inhibition

NC(=O)[N+](=CC(=S)Nc1ccccc1Cl)C(N)=O
inactive: [1] -43.3% | [2] -43.5% | [3] -36.7% | [4] -15.8% | [5] -33.4% | [6] 34.6%

COc1ccc(N2C(=O)C3c4[nH]c5ccccc5c4C4CCCCC4C3C2=O)cc1 (stereo not drawn)
inactive: [1] -3.4% | [2] 5.1% | [3] -7.15% | [4] 9.95% | [5] -1.05% | [6] -6.05%

Cc1cc(N=[N+]=[N-])c2cc3c(cc2n1)OCO3
inactive: [1] -32.2% | [2] -7.5% | [3] -0.4% | [4] -39% | [5] 5.65% | [6] 14%

C=CCNC(=O)CCCCCCC/C=C\CCCCCCCC
inactive: [1] 16.6% | [2] -8.5% | [3] -1.45% | [4] -27.6% | [5] -2.85% | [6] 9.4%

C1CCC(C2CCCC[N-]2)[N-]C1.C1CCC(C2CCCC[N-]2)[N-]C1.[Cl][Ru][Cl] (stereo not drawn)
inactive: [1] 47% | [2] 8.55% | [3] 29.1% | [4] 6.8% | [5] -0.75% | [6] 18.9%

CCC(C)C(C)(CO)CO (stereo not drawn)
inactive: [1] 1.5% | [2] -20.9% | [3] -3.7% | [4] 20.4% | [5] -14.3% | [6] 25.6%

COC(=O)c1cc2ccccc2[nH]1
inactive: [1] 4% | [2] 8% | [3] -7.6% | [4] -15.3% | [5] -11.9% | [6] -13.8%

CCCCCCCCC(O)C(O)CCCCCCCCOC(=O)CCCCCCCCCCC(O)CCCCCC (stereo not drawn)
inactive: [1] 13.1% | [2] -8.65% | [3] -1.55% | [4] -9.7% | [5] -2.1% | [6] 18.4%

CCCCNC(C(=O)c1ccccc1)c1ccccc1 (stereo not drawn)
inactive: [1] 4.85% | [2] 17.1% | [3] 0.45% | [4] -16.6% | [5] 13.9% | [6] 26.4%

Oc1ccc(OCc2ccccc2)cc1CN1CCOCC1
inactive: [1] 17.2% | [2] 7.85% | [3] 27.3% | [4] 7.15% | [5] 22.9% | [6] 34.5%

O=c1c2ccccc2c2nccn2c2ccccc12
inactive: [1] 13.8% | [2] 3% | [3] 19.1% | [4] -9.1% | [5] -0.3% | [6] -5.25%

CCSCCNC(=O)NS(=O)(=O)c1ccc(C)cc1
inactive: [1] 4.85% | [2] -0.75% | [3] -6.45% | [4] 1.55% | [5] -11.4% | [6] 14%

COc1cc(CNc2nc3ccccc3n2Cc2ccccc2)cc(CN2CCOCC2)c1O
inactive: [1] -4.4% | [2] 15.7% | [3] 3.7% | [4] 33.3% | [5] 9.55% | [6] 7.55%

CN1CCN(C(=O)NC(C)(C)C)CC1
inactive: [1] -1.45% | [2] -6.6% | [3] -8.35% | [4] -88.8% | [5] -1.9% | [6] -17.7%

CC1(C)OCC2OC=CC(=O)C2O1 (stereo not drawn)
inactive: [1] -8.65% | [2] -2.65% | [3] -0.4% | [4] 5.15% | [5] -14.1% | [6] -68.5%

CN(C)c1ccc(-c2c(C#N)c(O)n(NS(=O)(=O)c3ccccc3)c(=O)c2C#N)cc1
inactive: [1] -28.9% | [2] -10.7% | [3] -14.2% | [4] 13.9% | [5] -21.4% | [6] -14.2%

CCOC(=O)/C(CC)=N\O
inactive: [1] 8.55% | [2] -4.85% | [3] 3.75% | [4] 3.25% | [5] -4.45% | [6] 19.2%

C=C(C)c1ccc(C(=C)C)cc1
inactive: [1] -45.9% | [2] -40.9% | [3] -38.2% | [4] -3.9% | [5] -23.9% | [6] -40.5%

CCCCCCCCCCCCCCCCS
inactive: [1] -2.15% | [2] -16.4% | [3] 17.6% | [4] -6.6% | [5] 6.6% | [6] -4.8%

CCCCCCCC1CC(OCC)OC(CCCCCCC)O1 (stereo not drawn)
inactive: [1] -1.8% | [2] -15.1% | [3] -6.95% | [4] -8.2% | [5] -2.25% | [6] -18.4%

Cc1ccc(C(=O)OCC2OC(Cl)CC2OC(=O)c2ccc(C)cc2)cc1 (stereo not drawn)
inactive: [1] 22.6% | [2] -13.7% | [3] 26.8% | [4] -36% | [5] 2.85% | [6] -8.3%

COc1ccccc1NC(=O)Cc1nc(=O)[nH]c(=O)[nH]1
inactive: [1] -13.3% | [2] -37.7% | [3] 3.5% | [4] -0.35% | [5] -4.95% | [6] -9.55%

O=c1cc(CC2(O)CCCCC2)c2ccccc2[nH]1
inactive: [1] -3.95% | [2] 0.3% | [3] -2.5% | [4] -58% | [5] -48.8% | [6] 9.8%

CCCNC(=S)N=Nc1c(O)[nH]c2ccccc12
inactive: [1] -46.2% | [2] -55.8% | [3] -25.1% | [4] -31.5% | [5] -22.2% | [6] -11.2%

Cc1ccc(OCCNCCO)cc1
inactive: [1] 23.3% | [2] -11.4% | [3] 6.3% | [4] 10.4% | [5] -1.2% | [6] 18.2%

O=C(O)[C@@H]1OCCOCCO[C@@H](C(=O)O)[C@H](C(=O)O)OCCOCCO[C@H]1C(=O)O
inactive: [1] 14.7% | [2] 0.05% | [3] -8.05% | [4] 14.4% | [5] 2.25% | [6] -6.4%

COc1cc2cc(OC)c3cc4c(cc3c2c(OC)c1OC)OCO4
inactive: [1] 12.2% | [2] 11.1% | [3] 19.2% | [4] 7.3% | [5] 6.6% | [6] 5.65%

CC(C)=CCc1c(O)ccc(C(=O)[C@H]2C(c3ccc(O)cc3O)CC(C)=C[C@@H]2c2c(O)cc(O)c3c(=O)c(CC=C(C)C)c(-c4ccc(O)cc4O)oc23)c1O (stereo partly drawn)
active: [1] 88.4% | [2] 90% | [3] 92% | [4] 89% | [5] 90.2% | [6] 89.8%

NC(Cc1ccccc1)C(=O)CCl (stereo not drawn)
inactive: [1] 31.6% | [2] 29.8% | [3] 40.8% | [4] 18.4% | [5] 36.2% | [6] 46.5%

Cc1ccc2nc(-c3ccc(N=NNc4ccc(-c5nc6ccc(C)c(S(=O)(=O)O)c6s5)cc4)cc3)sc2c1S(=O)(=O)O
inactive: [1] 23.5% | [2] 6.85% | [3] -9.7% | [4] 18.2% | [5] 12.3% | [6] 18.6%

Cn1ncc2c(NCc3ccccc3)nc(Cl)nc21
inactive: [1] 6.5% | [2] -11.2% | [3] 16.4% | [4] -9.9% | [5] 5.85% | [6] 12.9%

CC(C(=O)O)c1ccc(-n2nnc3c(=O)[nH][nH]c(=O)c32)cc1 (stereo not drawn)
inactive: [1] -16.2% | [2] -8.4% | [3] -12.6% | [4] -17.3% | [5] 2.8% | [6] -5.7%

O=C1c2cc(CCl)sc2C(=O)c2ccsc21
active: [1] 88.9% | [2] 89.3% | [3] 89.5% | [4] 89.8% | [5] 87.6% | [6] 83.2%
